Screens deposited in PubChem by several laboratories.
Compounds with a hit are over-represented: about 1.4% of the library has one in this group of screens.
Yeast superoxide: reduction of superoxide in aged yeast, primary screen, HTS; S. cerevisiae aged cells, superoxide DHE fluorescence; stronger effect = lower value; superoxide response (% of plate mean), % at 10 µM; hit rate 0.18% among 330,000;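 active = superoxide response under a set limit, about three screen SD below normal, cut at about 65% in these data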;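 also: yeast aged for seven days with compound at 30 °C before DHE staining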
p-CIP stab down: p/CIP-EGFP fusion destabilizers, primary screen, fluorescence, F442A cells. 16 h. decrease of EGFP signal, % at 10 µM. hit rate 0.01% among 290,000. AID 1984, 2009;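 active = EGFP signal decrease of at least 30% at 10 µM or well 3 SD below plate mean, unless failing retest; inactive = the rest, including hits failing retest or dose response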
Target sequence (Q05BA5 1-1403): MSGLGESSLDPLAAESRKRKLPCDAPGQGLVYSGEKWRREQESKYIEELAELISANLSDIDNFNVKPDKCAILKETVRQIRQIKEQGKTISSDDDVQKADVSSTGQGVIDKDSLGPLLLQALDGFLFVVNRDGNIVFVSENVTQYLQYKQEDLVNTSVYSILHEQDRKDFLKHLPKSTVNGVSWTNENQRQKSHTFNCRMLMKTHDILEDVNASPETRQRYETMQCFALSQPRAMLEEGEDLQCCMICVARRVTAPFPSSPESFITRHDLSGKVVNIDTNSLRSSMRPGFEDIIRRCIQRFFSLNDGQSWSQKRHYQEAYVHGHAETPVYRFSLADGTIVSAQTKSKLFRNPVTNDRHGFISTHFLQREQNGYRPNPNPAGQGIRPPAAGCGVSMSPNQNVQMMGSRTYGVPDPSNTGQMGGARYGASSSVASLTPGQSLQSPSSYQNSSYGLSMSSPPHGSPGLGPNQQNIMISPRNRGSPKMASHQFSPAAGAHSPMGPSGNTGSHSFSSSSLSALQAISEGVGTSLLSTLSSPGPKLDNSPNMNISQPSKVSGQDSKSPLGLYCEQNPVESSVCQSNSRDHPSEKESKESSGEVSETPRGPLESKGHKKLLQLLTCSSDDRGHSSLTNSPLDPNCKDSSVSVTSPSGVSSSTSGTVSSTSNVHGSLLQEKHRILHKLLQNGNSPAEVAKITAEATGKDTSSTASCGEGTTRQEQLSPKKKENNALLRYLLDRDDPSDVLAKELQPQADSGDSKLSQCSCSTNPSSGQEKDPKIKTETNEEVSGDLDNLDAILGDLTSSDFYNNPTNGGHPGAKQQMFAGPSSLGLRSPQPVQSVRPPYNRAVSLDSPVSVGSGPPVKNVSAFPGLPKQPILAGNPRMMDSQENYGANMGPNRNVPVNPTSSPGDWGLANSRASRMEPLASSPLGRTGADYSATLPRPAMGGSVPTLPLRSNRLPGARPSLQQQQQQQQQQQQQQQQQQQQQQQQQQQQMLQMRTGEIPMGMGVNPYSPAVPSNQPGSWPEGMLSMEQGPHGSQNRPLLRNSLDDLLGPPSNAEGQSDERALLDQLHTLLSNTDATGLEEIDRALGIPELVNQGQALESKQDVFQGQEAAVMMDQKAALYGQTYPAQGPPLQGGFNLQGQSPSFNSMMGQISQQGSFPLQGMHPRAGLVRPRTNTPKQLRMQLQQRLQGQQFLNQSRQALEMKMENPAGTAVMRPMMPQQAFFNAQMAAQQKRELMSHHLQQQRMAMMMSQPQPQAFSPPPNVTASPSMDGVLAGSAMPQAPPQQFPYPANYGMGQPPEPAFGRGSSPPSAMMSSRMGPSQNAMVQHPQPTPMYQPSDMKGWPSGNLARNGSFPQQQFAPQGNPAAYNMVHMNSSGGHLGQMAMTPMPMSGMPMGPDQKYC
V-ATPase pH: regulators of yeast V-ATPase proton pumping, primary screen, pHLuorin cytosolic pH fluorescence; S. cerevisiae; response, % at 10 µM; hit rate 0.37% among 350,000; in the data active = response mostly above about 7.3%, no sharp cut-off; inactive = mostly below about 5.4%; also: actives read high
HSV replic up: enhancers of HSV replication in host cells, fold increase, host cell viability; AID 1956, 2009; HSV replication augmentation in cells; maximum fold increase; hit rate 0.005% among 220,000; in the data active = maximum fold increase above about 1.5; inconclusive = no clear call, values can overlap the other calls; tested in PC3 cells
Cardio protect: cardioprotection against H2O2-induced cell death, primary screen, uHTS, H9c2 cells, ATPLite luminescence; protection from H2O2 cell death, % at 20 µM; H9c2 cardiomyocytes, H2O2 injury protection, 2 h; hit rate 0.63% among 360,000;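 active = compounds giving at least 50% protection of heart cells from peroxide-induced death in the single-dose screen, raw or plate-pattern-corrected value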
beta cell repl: inducers of MIN6 beta-cell proliferation, primary screen, ATP luminescence, uHTS; MIN6 cells proliferation, ATPlite luminescence, 48 h; cells starved in 0.2% serum; 100% = growth in 10% serum; proliferation, % at 10 µM; hit rate 0.29% among 330,000; AID 2380, 2010;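 active = compounds whose signal lies at least 3.5 SD above the mean of all wells on their plate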
Large screens that a line does not name were inactive.

CCc1nc2c(OCCn3cccc3)cccn2c1N(C=O)Cc1ccccc1	none (no result: Yeast superoxide, p-CIP stab down, V-ATPase pH, HSV replic up, beta cell repl)
COC(=O)c1ccc(NS(=O)(=O)c2ccccc2)o1	none
CCOc1ccccc1/C=N/NC(=O)c1c(C)nc2ccc(Br)cn12	none (no result: HSV replic up)
Cc1c(-c2ccccc2)oc2c(C(=O)OCC(=O)Nc3ccc(C(N)=O)cc3)cccc2c1=O	Cardio protect 74.0
Cc1cc(C(=O)N/N=C/c2cc(Br)cc(Br)c2OC(=O)c2cccc(F)c2)n[nH]1	Cardio protect 82.7
O=C(COC(=O)c1ccc2ncsc2c1)Nc1ccccc1Cl	Yeast superoxide 40 (no result: p-CIP stab down, HSV replic up)
CCn1c(=O)c([N+](=O)[O-])c(NCCN(C)C)c2ccccc21	none
CCn1c(CC(=O)Nc2ccc(F)cc2)nnc1SCC(=O)Nc1nnc(C)s1	none (no result: HSV replic up)
Oc1c(Br)cc(Cl)cc1C=Nc1ccc(N2CCOCC2)cc1	none
O=C(Nc1cccc(Cl)c1)C1COc2ccccc2O1 (configuration not stated)	none (no result: HSV replic up)
N#CCCN(C(=O)COC(=O)c1ccc2ccccc2n1)c1ccccc1	none (no result: p-CIP stab down, HSV replic up)
CCOC(=O)N1CCN(S(=O)(=O)c2ccc(C(=O)NNc3nc4c(C)cccc4s3)cc2)CC1	Cardio protect 50
CC(=O)N1CCN(S(=O)(=O)c2cccc(C(=O)OCc3ccc(C(C)(C)C)cc3)c2)CC1	none (no result: Yeast superoxide, p-CIP stab down, HSV replic up)
Cc1cccc(OCCn2nc(C(=O)O)c3ccccc3c2=O)c1	Cardio protect 72.8
COc1ccc(N=Cc2cc(Cc3ccccc3Cl)cc([N+](=O)[O-])c2O)cc1OC	Cardio protect 76.3 (no result: HSV replic up)
O=c1[nH]c(N2CCN(c3ccccc3)CC2)nc2c1CCCC2	Cardio protect 55.2
CCOCCN1CCN(c2c(C)c(C)nc3cc(-c4cc(OC)cc(OC)c4)nn23)CC1	none
COc1ccccc1C(=O)NC(CCSC)C(=O)NNC(=O)c1ccccc1O (configuration not stated)	Yeast superoxide 64.3 (no result: p-CIP stab down, HSV replic up)
CC(O)(c1cccc(F)c1)c1nc(-c2ccc(S(C)(=O)=O)cc2)cs1 (configuration not stated)	none (no result: Yeast superoxide, p-CIP stab down, V-ATPase pH, HSV replic up, beta cell repl)
Cc1nnc(C)n1/N=C/c1cc(Br)cc(Br)c1O	Cardio protect 77.5
COc1cccc(/C=N/NC(=O)c2[nH]c(C)c(C(=O)N/N=C/c3cccc(OC)c3)c2C)c1	Cardio protect 55.8
COc1ccc(C(=O)Nc2cccc(NC(=O)c3ccc(OC)c(OC)c3)n2)cc1OC	Cardio protect 53.5 (no result: HSV replic up)
COCCn1c(C)c(C)c(S(=O)(=O)c2ccccc2)c1N	none (no result: HSV replic up)
CC(C)(C)NC(=O)COc1ccccc1C#N	none
COCCNC(=S)NNc1ccccc1[N+](=O)[O-]	none
CC12CCC3C(CCC4CC(O)CCC43C)C1CC(O)C2 (configuration not stated)	Cardio protect 49.8 (no result: Yeast superoxide, p-CIP stab down, HSV replic up, beta cell repl)
O=C(CNCc1cccs1)Nc1ccc(OC(F)(F)F)cc1	none (no result: HSV replic up)
CN1CCc2nc3ccccc3c(C(=O)OCC(=O)N(CCC#N)c3ccccc3)c2C1	Cardio protect 58
Cc1onc(-c2ccccc2)c1C(=O)NC(=S)NNC(=O)c1ccccc1O	Cardio protect 60
CCOc1cc(/C=C/c2ccc3cccc([N+](=O)[O-])c3n2)ccc1OCC(=O)N(C)C	Cardio protect 56.6
O=C1CS/C(=N/N=C/c2cccs2)N1Cc1ccc(F)cc1	none
CC(C)(COC(=O)c1ccccc1)N1CC2CCC(C1)O2	V-ATPase pH 19 (no result: Yeast superoxide, p-CIP stab down, HSV replic up, beta cell repl)
CCCS(=O)(=O)Nc1cccc(-c2nc3cccnc3s2)c1	none
CCC(=O)NC(c1ccc(OC)cc1)c1c(O)ccc2ccccc12 (configuration not stated)	p-CIP stab down 33.7
O=C(CBr)Nc1c2c(nn1-c1ccccc1)CSC2	V-ATPase pH 11.0 (no result: HSV replic up)
Cc1nc(Nc2ccc(Cl)c(Cl)c2)sc1C(/C=C/c1ccc2c(c1)OCO2)=NNc1ccc([N+](=O)[O-])cc1[N+](=O)[O-]	none (no result: Yeast superoxide, p-CIP stab down, HSV replic up, beta cell repl)
CCN(CC(=O)Nc1cc(Cl)ccc1C)C(=O)C1CCN(c2ncnc3sc(C)c(C)c23)CC1	Cardio protect 76.9 (no result: Yeast superoxide, p-CIP stab down, HSV replic up, beta cell repl)
S=C(Nc1cccc(Cl)c1Cl)N1CCCC1	none (no result: HSV replic up)
O=C(CNS(=O)(=O)c1c(F)cc(F)cc1Br)OCC(=O)N1CCCC1=O	V-ATPase pH 13.4 (no result: p-CIP stab down, HSV replic up)
O=c1[nH]c2ccccc2cc1CN(Cc1cccnc1)S(=O)(=O)c1ccc([N+](=O)[O-])cc1	none (no result: HSV replic up)
O=C(OCc1ccccc1)/C(=C(\O)c1ccccc1Br)c1ccc(-c2ccccc2)cn1	none (no result: p-CIP stab down, HSV replic up)
OCC[C@@H]1C[C@H](O)[C@@H](O)[C@]2(OCc3ccccc32)O1	none (no result: HSV replic up)
Cc1cccc(C(=O)NNC(=O)CCn2nnc3ccccc32)c1	none
O=C(CN1CCN(c2ccccn2)CC1)Nc1ccccc1C(=O)Nc1ccccc1	none (no result: p-CIP stab down, HSV replic up)
O=c1[nH]c2cc(O)ccc2c2ccccc12	Cardio protect 57 (no result: Yeast superoxide, p-CIP stab down, V-ATPase pH, HSV replic up, beta cell repl)
CC(C)N1CCC1(C)C(=O)Nc1cccc(C#N)c1 (configuration not stated)	none (no result: Yeast superoxide, p-CIP stab down, V-ATPase pH, HSV replic up, beta cell repl)
O=C(CP(=O)(c1ccccc1)c1ccccc1)N/N=C/c1cc(Br)cc(Br)c1O	Cardio protect 70.7
COc1ccc(NC(=O)c2cc(-c3ccc(OC)c(OC)c3)nc3ccccc23)c(OC)c1	Cardio protect 66.2 (no result: HSV replic up)
CN(CC#CC(O)(c1ccccc1)c1ccccc1)C(C)(C)C	Yeast superoxide 65.4
O=C1C=C(c2ccc3ccccc3c2)C[C@@H](c2ccc(F)cc2)C1	none (no result: p-CIP stab down, HSV replic up)
COc1ccc2o/c(=N/NC(=O)c3cccs3)c(C(N)=O)cc2c1	HSV replic up inconclusive, Cardio protect 54
COc1ccc(C(=O)N=C2CCC(C#N)=C3c4cc(OC)c(OC)cc4CCN23)cc1	beta cell repl 7.2
CCOC(=O)c1c(C)[nH]c(C(=O)N/N=C/c2cccc(OC)c2)c1C	none (no result: HSV replic up)
O=C(NCC(=O)N(Cc1cccs1)C(C(=O)NC1CCCC1)c1ccncc1)c1ccco1 (configuration not stated)	none
Oc1ccc(N=Nc2cccc(Cl)c2)cc1C=Nc1ccc(N2CCOCC2)cc1	Cardio protect 66.2 (no result: Yeast superoxide, beta cell repl)
CC(C)(C)OC(=O)CNC(=O)c1[nH]cnc1C(=O)NC(c1ccccc1)c1ccccc1	Cardio protect 59.4 (no result: HSV replic up)
COc1ccc(/C=C/C(=O)NC(=S)NNC(=O)c2cnccn2)cc1	Yeast superoxide 31
CCCCOc1ccc(Cl)cc1Nc1nc(NCCO)nc(N2CCCC2)n1	none (no result: p-CIP stab down)
CC(=O)Nc1ccc(NS(=O)(=O)c2cc(-c3n[nH]c(=O)c4ccccc34)ccc2C)cc1	Cardio protect 56.0
C=CCN1CCc2c(cc(O)c(O)c2Br)[C@@H](c2ccccc2)C1	Cardio protect 59.5 (no result: p-CIP stab down)
Cn1c(=O)cc(OCCCC(=O)Nc2cccc(Cl)c2)c2ccccc21	none (no result: Yeast superoxide, p-CIP stab down, V-ATPase pH, HSV replic up, beta cell repl)
